Data: PubChem BioAssay AID1159580 (chemical genetic matrix, 2015)
Several values for one entry are separate records, joined by “and”; a condition that tells them apart may be missing. Equal entries are not always repeated. Hit rate of the full screen: of about 5,500 compounds, about 2,000 (36%) were called active. Not shown: some 18% with an inconclusive outcome. Cut-off read from the data, not from the text of the source: active = normalized growth mostly below about 0.91 (no sharp cut-off); inconclusive = no clear call, values can overlap the other calls; inactive = mostly above about 0.92. This is one part of the list.

Assay: chemical genetic growth profiling, strain panel (AID 1159580);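 note: tested at 20 µM; growth read once vehicle control cultures reached saturation at 30 °C; 1 = growth at the plate median or of vehicle wells; lower values mean less growth of the strain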
Details: S. cerevisiae deletion strains, growth OD

Measured: normalized growth

COc1ccc2cc3[n+](cc2c1OC)CCc1cc2c(cc1-3)OCO2
inactive: locus YAL021C, strain ccr4, hits give low values 0.997 | locus YAL026C, strain drs2, hits give low values 0.99 | locus YAL030W, strain snc1, hits give low values 0.996 | locus YBL061C, strain skt5, hits give low values 0.986 | locus YBR009C, strain hhf1, hits give low values 1 | locus YBR021W, strain FUR4, hits give low values 0.847 | locus YBR023C, strain chs3, hits give low values 0.982 | locus YBR171W, strain sec66, hits give low values 0.983 | locus YBR231C, strain swc5, hits give low values 0.985 | locus YBR279W, strain paf1, hits give low values 0.987 | locus YCL011C, strain gbp2, hits give low values 0.998 | locus YCL016C, strain dcc1, hits give low values 0.982 | locus YCL061C, strain MRC1, hits give low values 1.01 | locus YCL069W, strain vba3, hits give low values 0.999 | locus YCR088W, strain abp1, hits give low values 0.98 | locus YDL005C, strain med2, hits give low values 0.984 | locus YDL040C, strain nat1, hits give low values 0.986 | locus YDL185W, strain tfp1, hits give low values 1 | locus YDR001C, strain nth1, hits give low values 0.981 | locus YDR069C, strain doa4, hits give low values 1 | locus YDR137W, strain rgp1, hits give low values 0.979 | locus YDR159W, strain sac3, hits give low values 1.02 | locus YDR195W, strain ref2 0.977 | locus YDR297W, strain sur2, hits give low values 0.99 | locus YDR334W, strain swr1, hits give low values 0.973 | locus YDR335W, strain msn5, hits give low values 0.967 | locus YDR392W, strain spt3, hits give low values 0.984 | locus YEL003W, strain gim4, hits give low values 0.99 | locus YEL037C, strain rad23, hits give low values 0.981 | locus YEL061C, strain CIN8 (second series), hits give low values 0.993 | locus YER015W, strain faa2, hits give low values 0.991 | locus YER016W, strain bim1, hits give low values 0.981 | locus YER111C, strain swi4, hits give low values 1 | locus YER155C, strain BEM2 (second series), hits give low values 0.968 | locus YER155C, strain BEM2, hits give low values 0.957 | locus YFR010W, strain ubp6, hits give low values 0.992 | locus YGL167C, strain pmr1, hits give low values 0.983 | locus YGL173C, strain kem1, hits give low values 0.989 | locus YGL227W, strain vid30, hits give low values 0.989 | locus YGL240W, strain doc1, hits give low values 0.996 | locus YGL253W, strain hxk2, hits give low values 0.988 | locus YHR013C, strain ard1, hits give low values 0.943 | locus YHR027C, strain rpn1, hits give low values 0.998 | locus YHR142W, strain chs7, hits give low values 0.995 | locus YIL125W, strain kgd1, hits give low values 0.966 | locus YJL092W, strain hpr5, hits give low values 0.982 | locus YJL095W, strain BCK1 (second series), hits give low values 1.01 | locus YJL115W, strain asf1, hits give low values 0.986 | locus YJL129C, strain trk1, hits give low values 0.993 | locus YJL154C, strain vps35, hits give low values 0.974 | locus YJL164C, strain tpk1, hits give low values 0.99 | locus YJL166W, strain qcr8, hits give low values 1.01 | locus YJL187C, strain SWE1, hits give low values 0.989
active: locus YAL013W, strain DEP1, hits give low values 0.509 | locus YBR229C, strain ROT2, hits give low values 0.762 | locus YCL029C, strain bik1, hits give low values 0.379 | locus YDL035C, strain GPR1, hits give low values 0.278 | locus YDL074C, strain BRE1, hits give low values 0.352 | locus YDL101C, strain DUN1, hits give low values 0.569 | locus YDL134C, strain PPH21, hits give low values 0.398 | locus YDL192W, strain arf1, hits give low values 0.436 | locus YDR101C, strain arx1, hits give low values 0.278 | locus YDR150W, strain NUM1, hits give low values 0.681 | locus YDR162C, strain NBP2, hits give low values 0.533 | locus YDR318W, strain mcm21, hits give low values 0.461 | locus YDR388W, hits give low values 0.365 | locus YDR502C, strain sam2, hits give low values 0.345 | locus YEL061C, strain CIN8, hits give low values 0.567 | locus YER110C, hits give low values 0.452 | locus YER167W, strain BCK2, hits give low values 0.467 | locus YGL078C, strain dbp3, hits give low values 0.854 | locus YGL086W, strain mad1, hits give low values 0.394 | locus YGL248W, strain PDE1, hits give low values 0.3 | locus YGR078C, strain PAC10, hits give low values 0.481 | locus YGR135W, strain pre9, hits give low values 0.318 | locus YGR229C, strain SMI1, hits give low values 0.454 | locus YGR252W, strain gcn5, hits give low values 0.604 | locus YHR030C, strain SLT2, hits give low values 0.664 and 0.844 | locus YHR079C, strain IRE1 (second series), hits give low values 0.439 | locus YHR079C, strain IRE1, hits give low values 0.783 | locus YHR094C, strain hxt1, hits give low values 0.689 | locus YHR129C, strain ARP1, hits give low values 0.699 | locus YHR200W, strain rpn10, hits give low values 0.518 | locus YIL066C, strain RNR3, hits give low values 0.373 | locus YIL073C, strain SPO22, hits give low values 0.209 | locus YIR030C, strain dcg1, hits give low values 0.521 | locus YJL095W, strain BCK1, hits give low values 0.417 and 0.79 | locus YJL134W, strain LCB3, hits give low values 0.874 | locus YJL168C, strain set2, hits give low values 0.826 | locus YJL187C, strain SWE1 (second series), hits give low values 0.291 | locus YJR043C, strain POL32, hits give low values 0.482 | locus YJR066W, strain TOR1, hits give low values 0.765
